From PubChem
Rows were chosen to be rich in hits. Some 12% of all compounds tested hit in one or more screens of this group.
BAZ2B inh = qHTS Assay for Inhibitors of BAZ2B; Bromodomain adjacent to zinc finger domain protein 2B (Homo sapiens), Q9UIF8; AlphaScreen BAZ2B-H3K14Ac peptide displacement; Potency, µM (titrated, usually from 114 µM), hits mostly inhibitors; 360,000 tested, 4.4% active; also: nearly all actives have a fitted effect of over 60% in size
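BAZ2B 50 nM plus b-H3(5-23)K14Ac 50 nM, PBS pH 7.4/0.01% Tween-20, 30 min RT; compound added (max 110 uM), 30 min RT; streptavidin donor/Ni-chelate acceptor beads 10 ug/mL final, 20 min dark; AlphaScreen read.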
JMJD2A Tudor inh = qHTS Assay for Inhibitors of JMJD2A-Tudor Domain; Potency, µM (highest dose often 114 µM), most hits filed as inhibitors; 390,000 tested, 4.4% active; AlphaScreen JMJD2A-Tudor / H3K4me3 peptide binding; AID 504339, 2011; Lysine-specific demethylase 4A (Homo sapiens), O75164; also: nearly all actives have a fitted effect of over 50% in size
HP1b chromo inh = HTS for Inhibitors of HP1-beta Chromodomain Interactions with Methylated Histone Tails; Chromobox protein homolog 1 (Homo sapiens), P83916; AlphaScreen HP1-beta / biotin-H3K9me3 peptide binding; Potency, µM (doses to about 114 µM), actives largely listed as inhibitors; 390,000 tested, 0.56% active; also: nearly all actives have a fitted effect of over 70% in size
Target sequence (P83916 whole entry, looked up): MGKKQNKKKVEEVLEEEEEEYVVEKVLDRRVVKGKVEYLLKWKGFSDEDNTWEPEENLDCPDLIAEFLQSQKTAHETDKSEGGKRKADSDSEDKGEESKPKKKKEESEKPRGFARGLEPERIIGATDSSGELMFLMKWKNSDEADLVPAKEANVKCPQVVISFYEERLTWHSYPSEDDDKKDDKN
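Compound inhibition of the preformed complex between 50 nM HP1-beta and 50 nM biotinylated H3K9me3 peptide was read by AlphaScreen. Buffer was PBS pH 7.4 with 0.01% Tween-20. Incubations ran 30 min at room temperature, with 10 ug/mL donor/acceptor beads.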
PLK1 PBD block = qHTS for Inhibitors of PLK1-PDB (polo-like kinase 1 - polo-box domain): Primary Screen; Serine/threonine-protein kinase PLK1 (Homo sapiens), P53350; Potency, µM, most hits filed as inhibitors; 360,000 tested, 2.8% active; Plk1 PBD binding of FITC phosphopeptide, fluorescence polarization; also: series mostly up to about 57 µM; nearly all actives have a fitted effect of over 65% in size
Target sequence (P53350 whole entry, looked up, the tested form may be a part): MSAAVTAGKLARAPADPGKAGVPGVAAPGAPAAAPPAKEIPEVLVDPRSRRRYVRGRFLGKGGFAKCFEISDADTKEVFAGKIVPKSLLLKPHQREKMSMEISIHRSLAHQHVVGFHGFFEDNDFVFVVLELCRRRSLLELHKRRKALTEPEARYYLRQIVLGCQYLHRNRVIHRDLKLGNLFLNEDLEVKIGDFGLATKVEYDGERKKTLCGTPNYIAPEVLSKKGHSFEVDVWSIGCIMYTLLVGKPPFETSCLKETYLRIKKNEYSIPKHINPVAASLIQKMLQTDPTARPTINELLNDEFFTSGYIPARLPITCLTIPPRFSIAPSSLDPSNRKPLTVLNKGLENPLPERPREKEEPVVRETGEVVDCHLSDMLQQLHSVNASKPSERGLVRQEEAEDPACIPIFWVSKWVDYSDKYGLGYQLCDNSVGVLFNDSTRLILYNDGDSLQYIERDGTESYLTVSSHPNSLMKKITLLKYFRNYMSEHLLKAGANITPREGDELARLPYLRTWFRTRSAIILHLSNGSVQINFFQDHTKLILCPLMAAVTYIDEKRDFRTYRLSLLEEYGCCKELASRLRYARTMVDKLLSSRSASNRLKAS
G9a block = qHTS Assay for Inhibitors of Histone Lysine Methyltransferase G9a; Histone-lysine N-methyltransferase EHMT2 (Homo sapiens), Q96KQ7; G9a H3K9 monomethylation, AlphaScreen, 2 h; Potency, µM (doses to about 102 µM), actives largely listed as inhibitors; 350,000 tested, 8.8% active; also: nearly all actives have a fitted effect of over 75% in size
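G9a (20 nM) preincubated 15 min RT with compounds, then 500 nM biotinylated H3K9 peptide and 20 uM SAM added; 2 h RT reaction. Monomethyl-H3K9 product detected by AlphaScreen with anti-H3K9me1 antibody, streptavidin donor and anti-rabbit IgG acceptor beads.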
Sfp inh = qHTS Assay for Inhibitors of Bacillus subtilis Sfp phosphopantetheinyl transferase (PPTase) | AID 1490, 2009 | Biochemical Sfp PPTase activity, qHTS | 4'-phosphopantetheinyl transferase ffp (Bacillus subtilis), Q9F4F7 | 310,000 tested, 3.5% active | Potency, µM, actives largely listed as inhibitors;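 also: the enzyme is Sfp with the accession as filed and its product quenches rhodamine fluorescence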
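Compounds were incubated with enzyme (final 15 nM) for 15 min at room temperature before substrate addition started the reaction. Fluorescence at 525 nm excitation, 598 nm emission was recorded immediately and after 30 minutes.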
Each line names hits and unclear results; the compound was inactive in the other large screens; ! = a repeat was not active. Calls follow the shape of the dose curve; as a rule, active = well fitted curve in the direction sought with a large enough effect; inconclusive = small, poorly fitted or top-dose-only effect, or another doubt; inactive = no such curve, though single readings can be large; an effect the other way counts as inactive or inconclusive.

Cc1ccc(NC(=O)Cn2c(-c3cncs3)nc3ccccc32)c(Br)c1	none (no result: PLK1 PBD block, Sfp inh)
Cc1nc2c3ccccc3nc(NNC(=O)CCC(=O)O)n2n1	G9a block inconclusive (no result: PLK1 PBD block, Sfp inh)
Cc1ccc(-n2nnnc2SCC(=O)N2CCN(C(=O)c3ccco3)CC2)c(C)c1	none
C=CCn1c(-c2c[nH]c3ccccc23)n[nH]c1=S	JMJD2A Tudor inh 6.3µM, G9a block 4µM
O=C(Oc1c(CN2CCOCC2)cc(Cl)c2cccnc12)c1ccccc1Br	BAZ2B inh 20µM, JMJD2A Tudor inh 40µM
O=C(CNC1CCCCC1)Nc1cccc(C(F)(F)F)c1	none (no result: G9a block)
CC(=O)/C(=N\Nc1ccccc1)Sc1nncn1C	BAZ2B inh inconclusive, JMJD2A Tudor inh 20µM, G9a block 4µM, Sfp inh 20µM
COCCCn1c(SCC(=O)Nc2oc(C)c3c(C)n[nH]c(=O)c23)nc2ccccc2c1=O	G9a block 50µM (no result: Sfp inh)
Cc1ccc(N2C(=O)c3cccc4c(N)ccc(c34)C2=O)c2cccnc12	JMJD2A Tudor inh inconclusive, G9a block inconclusive
CCCCNC(=O)C1c2ccccc2OCC(=O)N1CCc1ccccc1 (centres undefined)	none (no result: BAZ2B inh, JMJD2A Tudor inh, HP1b chromo inh, G9a block, Sfp inh)
COc1cccc(N2CCN(c3cnc4ccccc4n3)CC2)c1	Sfp inh 79µM
Clc1cccc(CN2CCN(Cc3ccco3)CC2)c1	BAZ2B inh 18µM, JMJD2A Tudor inh 1.8µM, HP1b chromo inh 20µM, G9a block 7.9µM, Sfp inh inconclusive
COc1cccc(C2NC(=O)NC(O)(C(F)(F)F)C2C(=O)c2cccnc2)c1OC (centres undefined)	G9a block 50µM
CC(=O)NNC(=S)NC(=O)C(c1ccccc1)c1ccccc1	none (no result: G9a block)
O=S(=O)(Nc1cccc(S(=O)(=O)N2CCCCC2)c1)c1ccccc1F	PLK1 PBD block inconclusive (no result: BAZ2B inh, G9a block, Sfp inh)
O=[N+]([O-])c1cccc(/C=N/n2cnnc2)c1	none (no result: G9a block)
Brc1ccccc1OCCCCN1CCCCC1	none
Cc1ccc(S(=O)(=O)N2C[C@]3(O)C[C@@H]4C(=O)N(c5ccccc5)C(=O)[C@@H]4C[C@]3(OC(=O)NCc3ccccc3)C2)cc1	none (no result: BAZ2B inh, JMJD2A Tudor inh, HP1b chromo inh, G9a block, Sfp inh)
Cc1ccc(CN2CCNC(=O)C2CC(=O)NCc2cc(C)n(C)n2)cc1 (centres undefined)	G9a block 79µM
O=C(O)c1nn(-c2ccccc2)ccc1=O	PLK1 PBD block 12µM (no result: G9a block)
O=S(=O)(c1cccc2nsnc12)N1CCN(c2ccccc2F)CC1	BAZ2B inh inconclusive, JMJD2A Tudor inh 50µM, HP1b chromo inh inconclusive, PLK1 PBD block 24µM (no result: G9a block)
COc1cc(/C=N/NC(=O)c2cc3ccccc3cc2O)ccc1OCCN1CCCCC1	JMJD2A Tudor inh inconclusive, Sfp inh 40µM
COc1cc(/C=N\NC(=O)CNC(=O)C(c2ccccc2)c2ccccc2)ccc1O	none
CCNC(=O)c1c(O)c2c([nH]c1=O)CCCC2	PLK1 PBD block 26.7µM, G9a block inconclusive
CN(C)/N=C/c1cc([N+](=O)[O-])ccc1O	BAZ2B inh inconclusive
CCCOc1ccc(N2C(=O)CC(NCC(=O)OCC)C2=O)cc1 (centres undefined)	none (no result: BAZ2B inh, G9a block, Sfp inh)
CCOC(=O)c1c(NC(=O)c2ccccc2Cl)sc2c1CCCC2	none (no result: PLK1 PBD block, Sfp inh)
O=C(CCCN1C(=O)/C(=C/c2ccccc2)SC1=S)Nc1ccccc1O	none
COC(=O)c1cc(NS(=O)(=O)c2ccc(NCc3cccnc3)c(N)c2)cc(C(=O)OC)c1	G9a block 35.5µM
CCCCc1nc2c(c3c1C[C@H](C)OC3)CN(C(=O)NCCc1c[nH]c3ccccc13)CC2	none (no result: BAZ2B inh, JMJD2A Tudor inh, HP1b chromo inh, PLK1 PBD block, G9a block)
C#CCOCCOCCOCCNc1nc(N2CCN(C(=O)CCCCCCCCCCNC(=O)[C@H]([C@@H](C)CC)n3cc(CCCCN=C(N)N)nn3)CC2)nc(N2CCN(C(=O)CCCCCCCCCCNC(=O)[C@H](CCCCN)n3cc(C)nn3)CC2)n1	BAZ2B inh 50µM, JMJD2A Tudor inh 22µM, HP1b chromo inh 35µM (no result: Sfp inh)
O=c1c(-c2ccc(O[C@@H]3O[C@H](CO)[C@@H](O)[C@H](O)[C@H]3O)cc2)coc2cc(O)cc(O)c12	none (no result: BAZ2B inh, JMJD2A Tudor inh, HP1b chromo inh, PLK1 PBD block, G9a block)
Clc1ccc(-c2cnc3cccnn23)cc1	none (no result: BAZ2B inh, JMJD2A Tudor inh, HP1b chromo inh, G9a block, Sfp inh)
COc1ccccc1C(=O)NC(=O)COC(=O)c1cc[n+]([O-])cc1	none (no result: Sfp inh)
O=C1c2c(O)cc(O)cc2O[C@H](c2ccc(O)c(O)c2)C1O (some centres undefined)	none (no result: BAZ2B inh, JMJD2A Tudor inh, HP1b chromo inh, PLK1 PBD block, G9a block)
C[C@H]1NC(=O)NC1=O	none (no result: BAZ2B inh, JMJD2A Tudor inh, HP1b chromo inh, PLK1 PBD block)
C1CN(CC23CC4CC(CC(C4)C2)C3)CCO1	G9a block 7.9µM
COc1cccc(CN2C[C@]34C=C[C@@H](C[C@@H]3S2(=O)=O)O4)c1	Sfp inh 89µM
O=C1/C(=N/n2cnnc2)c2ccccc2N1Cc1ccccc1	G9a block inconclusive, Sfp inh 45µM (no result: JMJD2A Tudor inh, HP1b chromo inh, PLK1 PBD block)
NS(=O)(=O)c1cccc(NC(=O)CSc2nnc(NC3CC3)s2)c1	none (no result: BAZ2B inh, JMJD2A Tudor inh, HP1b chromo inh, G9a block, Sfp inh)
CCSc1nnc(NC(=O)c2ccc3ccccc3n2)s1	Sfp inh inconclusive
CC1CN(C(=O)CCC(=O)Nc2cc(F)ccc2F)c2ccccc2S1 (centres undefined)	none (no result: PLK1 PBD block, Sfp inh)
C[C@@H](N)C1CCC(C(=O)Nc2ccncc2)CC1 (some centres undefined)	G9a block 30µM! (no result: BAZ2B inh, JMJD2A Tudor inh, HP1b chromo inh, PLK1 PBD block)
O=C1c2ccccc2C(Nc2ccc3c(c2)OCCO3)N1c1ccc(Cl)cn1 (centres undefined)	BAZ2B inh 40µM, JMJD2A Tudor inh inconclusive, HP1b chromo inh inconclusive, G9a block 45µM
Cc1ccc(/C=N/NC(=O)Cn2cnc3ccccc32)o1	none (no result: G9a block)
COc1cccc(/C=N/Nc2snc(SC)c2C#N)c1O	G9a block 50µM
CCn1cc(S(=O)(=O)c2cccc(C)c2)c(=O)c2cc(F)c(N3CCCCC3C)cc21 (centres undefined)	none (no result: PLK1 PBD block, Sfp inh)
O=C(c1ccncc1)N1N=C(c2ccc(Cl)cc2)CC1c1ccccc1O (centres undefined)	BAZ2B inh inconclusive, JMJD2A Tudor inh inconclusive, G9a block 20µM
CCCc1[nH]nc2c1C(c1ccc(O)c(OC)c1)C(C#N)=C(N)O2 (centres undefined)	G9a block 50.1µM
O=C(CSc1nnc(NC(=O)c2ccccc2F)s1)NCC1CCCO1 (centres undefined)	JMJD2A Tudor inh inconclusive, PLK1 PBD block inconclusive, G9a block 14µM, Sfp inh 50µM
C=CCN([C@@H](CC(C)C)C(=O)OC)S(=O)(=O)N(CC=C)[C@@H](CC(C)C)C(=O)OC	none (no result: Sfp inh)
CCn1c(N2CCN(S(=O)(=O)c3ccccc3C(F)(F)F)CC2)nc2ccccc21	BAZ2B inh inconclusive, G9a block 50µM
